Reference: PubChem BioAssay
For part of these data: Results with a measured potency or affinity are listed apart. Active and inactive are the calls of the source.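 The calls were made as follows, unless noted: active = primary screen hit whose fluorescence ratio, in both repeats, exceeds the weak agonist control mean by 3 SD; inactive = the rest.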

Experiments:
[1] = test system: TRPC4 beta (transient receptor potential cation channel C4), mouse; assay: TRPC4 cation channel opening, retest – cell-based, Fluo4 calcium, HEK293 TRPC4beta/mu-opioid, duplicates, 10 µM, confirmation (AID 2426;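 active = fluorescence ratio normalized to control raised more than 50% in primary screen plus both repeat runs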); conditions: Fluo4 calcium fluorescence, at 10 µM; stronger effect = higher value
[2] = test system: transient receptor potential cation channel C4 beta (TRPC4), mouse; assay: TRPC4 cation channel opening, second retest – cell-based, second round, Fluo4, HEK293 TRPC4beta/mu-opioid, 1 µM, confirmation (AID 2461;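 active = primary screen active and over 50% activation in each of two duplicate runs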); conditions: Fluo4 calcium fluorescence, at 1 µM; stronger effect = higher value
[3] = test system: TRPC4 (transient receptor potential cation channel C4 beta), mouse; assay: potentiation of DAMGO EC20 TRPC4 response – cell-based, second round, Fluo-4, HEK293 TRPC4beta/mu-opioid, 1 µM, confirmation (AID 2554); conditions: DAMGO EC20, Fluo-4 calcium flux, at 1 µM; stronger effect = higher value
[4] = test system: TRPC4 beta (transient receptor potential cation channel C4), mouse; assay: potentiation of DAMGO EC20 TRPC4 response – cell-based, Fluo-4, HEK293 TRPC4beta/mu-opioid, confirmation (AID 2555;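 active = primary screen hit whose calcium fluorescence ratio, in both repeats, exceeds the weak agonist control mean by 3 SD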); conditions: DAMGO EC20, Fluo-4 calcium flux, at 10 µM; stronger effect = higher value
[5] = biological target: Short transient receptor potential channel 4 (Mus musculus) (UniProt Q9QUQ5); assay: blockers of DAMGO-evoked TRPC4 calcium flux – cell-based, Fluo4, HEK293 TRPC4beta/mu-opioid, confirmation (AID 2636;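 active = calcium signal cut by more than 3 SD below the full-agonist control yet still positive, in both repeats and the earlier primary screen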); conditions: at 10 µM; stronger effect = higher value
[6] = biological target: Short transient receptor potential channel 4 (Mus musculus) (UniProt Q9QUQ5); assay: blockers of DAMGO-evoked TRPC4 calcium flux – cell-based, second round, Fluo4, HEK293 TRPC4beta/mu-opioid, 1 µM, confirmation (AID 2637;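 active = calcium signal ratio cut to more than 3 SD under the fully stimulated control mean yet still positive, in both repeats and the primary screen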;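 as to inhibition: percent of integrated ratio relative to wells lacking test compound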); conditions: at 1 µM; stronger effect = higher value
[7] = biological target: Short transient receptor potential channel 4 (Mus musculus) (UniProt Q9QUQ5); assay: calcium entry via TRPC4 opening agents – cell-based, HEK293 TRPC4/mu-opioid, Fluo-4 calcium, dose response (AID 434937;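 active = primary screen activator hit with a dose response curve and TRPC4 channel activation at any tested dose; inactive = no activation, no dose response, or not a primary hit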)
[8] = biological target: Short transient receptor potential channel 4 (Mus musculus) (UniProt Q9QUQ5); assay: potentiation of DAMGO-evoked TRPC4 calcium signal – cell-based, HEK293 TRPC4/mu-opioid, Fluo-4 calcium, EC20 DAMGO, dose response (AID 434941;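 active = earlier screen potentiator hit that boosts the TRPC4 ion channel at some dose, with a dose response; inactive = no potentiation, no dose response, or not a prior hit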;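 also: calcium entry triggered by an EC20 dose of DAMGO at the co-expressed mu-opioid receptor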)
[9] = biological target: Short transient receptor potential channel 6 (Mus musculus) (UniProt Q61143); assay: TRPC6 blockade by TRPC4 inhibitor hits – cell-based, HEK293, membrane potential dye, duplicate, selectivity assay for TRPC4 inhibitor project, confirmation (AID 434948;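 active = active in primary screen and both duplicates, each dropping signal beyond three positive-control SD with fluorescence still positive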); conditions: HEK293 TRPC6, membrane potential dye fluorescence, at 10 µM, stimulated with maximal-effect acetylcholine; stronger effect = higher value
[10] = biological target: Short transient receptor potential channel 6 (Mus musculus) (UniProt Q61143); assay: TRPC6 opening by TRPC4 activator hits – cell-based, HEK293, membrane potential dye, duplicate, selectivity assay for TRPC4 activator project, confirmation (AID 434950;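 active = membrane potential signal rise above negative control mean plus 3 SD in both duplicates, also active in the earlier TRPC4 screen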;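 as to activation: 0% = buffer only wells and 100% = acetylcholine maximal-effect wells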); conditions: HEK293 TRPC6, membrane potential fluorescence, at 10 µM; activation: stronger effect = higher value; outcome: activation
[11] = biological target: Short transient receptor potential channel 6 (Mus musculus) (UniProt Q61143); assay: positive modulators of mouse TRPC6 channel – HEK293 cells, membrane potential dye, duplicate, selectivity assay for TRPC4 potentiator project, confirmation (AID 434952;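 active = compound raising the membrane signal above positive-control mean plus 3 SD in both repeats, and a primary screen hit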); conditions: HEK293 TRPC6, membrane potential dye fluorescence, at 10 µM, maximal acetylcholine added after compound; stronger effect = higher value
[12] = biological target: Short transient receptor potential channel 4 (Mus musculus) (UniProt Q9QUQ5); assay: calcium flux activators in TRPC4/5HT1a cells, counter-screen for TRPC4 activator project, cell-based, second counter screen, HEK293 TRPC4/5HT1a, Fluo-4 (AID 434977;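 active = calcium signal rise above buffer-control mean plus 5 SD in both duplicates, and also a hit in the primary screen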); conditions: Fluo-4 calcium flux, at 10 µM; stronger effect = higher value
[13] = serotonin-gated TRPC4 signal block – cell-based, second counter screen, HEK293 TRPC4/5HT1a, Fluo-4, counter-screen for TRPC4 inhibitor project, confirmation (AID 434978;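 active = primary screen active whose calcium signal fell more than 3 SD beyond the full-serotonin control mean in both duplicate plates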;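 as to outcome: serotonin given first at submaximal then at maximal dose after compound preincubation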); conditions: Fluo-4 calcium flux, at 10 µM, serotonin added to trigger calcium flux; stronger effect = higher value
[14] = test system: TRPC4 (mouse), co-expressed with 5HT1a in HEK293; assay: enhancement of serotonin-evoked TRPC4 response – cell-based, second counter screen, HEK293 TRPC4/5HT1a, Fluo-4, counter-screen for TRPC4 potentiator project, confirmation (AID 434979;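 active = signal rise over 3 SD above mean of control wells given weak agonist, in both repeats and first screen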); conditions: Fluo-4 calcium flux, at 10 µM, serotonin added at its EC20 dose; stronger effect = higher value
[15] = nonspecific calcium rise without TRPC4 – cell-based, HEK293 mu-opioid receptor line, counter-screen for TRPC4 activator project, confirmation (AID 449723;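 active = hit in primary screen, with calcium signal over 5 SD above buffer well mean in both duplicates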;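 also: counter screen cells carry the mu-opioid receptor alone and lack TRPC4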); conditions: HEK293 mu-opioid cells, Fluo-4 calcium fluorescence, at 10 µM; stronger effect = higher value
[16] = nonspecific potentiation of DAMGO calcium response – cell-based, HEK293 mu-opioid receptor line, counter-screen for TRPC4 allosteric potentiator project, confirmation (AID 449724;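 active = calcium signal rise more than 3 SD above the low-dose agonist control mean, in both duplicate plates and the primary screen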); conditions: HEK293 mu-opioid receptor cells, Fluo-4 calcium flux, at 10 µM, compound added before EC20 DAMGO stimulus; stronger effect = higher value

Sequence of Short transient receptor potential channel 6 (Mus musculus) (Q61143 whole entry, looked up): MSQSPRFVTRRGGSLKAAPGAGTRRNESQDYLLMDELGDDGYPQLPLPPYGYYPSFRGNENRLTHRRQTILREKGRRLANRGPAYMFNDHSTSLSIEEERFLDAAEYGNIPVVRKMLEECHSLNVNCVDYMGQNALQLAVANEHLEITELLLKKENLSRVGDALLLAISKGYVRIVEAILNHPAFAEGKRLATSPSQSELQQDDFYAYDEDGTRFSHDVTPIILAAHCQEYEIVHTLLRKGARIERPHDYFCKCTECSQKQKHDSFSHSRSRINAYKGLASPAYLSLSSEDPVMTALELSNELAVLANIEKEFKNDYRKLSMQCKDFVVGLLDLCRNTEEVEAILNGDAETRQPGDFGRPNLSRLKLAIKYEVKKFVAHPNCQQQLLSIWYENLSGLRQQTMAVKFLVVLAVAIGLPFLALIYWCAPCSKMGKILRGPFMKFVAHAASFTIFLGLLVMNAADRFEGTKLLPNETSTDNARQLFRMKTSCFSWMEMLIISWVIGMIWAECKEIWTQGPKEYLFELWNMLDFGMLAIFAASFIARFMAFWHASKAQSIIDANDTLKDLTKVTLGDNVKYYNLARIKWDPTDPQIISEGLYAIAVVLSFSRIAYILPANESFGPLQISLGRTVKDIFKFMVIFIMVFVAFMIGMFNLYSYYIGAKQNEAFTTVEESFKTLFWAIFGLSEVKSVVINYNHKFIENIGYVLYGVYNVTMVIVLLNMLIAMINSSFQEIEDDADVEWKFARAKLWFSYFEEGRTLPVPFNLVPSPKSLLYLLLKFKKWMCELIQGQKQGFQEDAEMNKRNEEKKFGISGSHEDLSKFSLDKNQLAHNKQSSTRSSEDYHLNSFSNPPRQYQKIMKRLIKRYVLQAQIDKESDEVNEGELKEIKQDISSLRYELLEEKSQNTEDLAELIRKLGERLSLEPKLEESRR
Sequence of Short transient receptor potential channel 4 (Mus musculus) (Q9QUQ5 whole entry, looked up): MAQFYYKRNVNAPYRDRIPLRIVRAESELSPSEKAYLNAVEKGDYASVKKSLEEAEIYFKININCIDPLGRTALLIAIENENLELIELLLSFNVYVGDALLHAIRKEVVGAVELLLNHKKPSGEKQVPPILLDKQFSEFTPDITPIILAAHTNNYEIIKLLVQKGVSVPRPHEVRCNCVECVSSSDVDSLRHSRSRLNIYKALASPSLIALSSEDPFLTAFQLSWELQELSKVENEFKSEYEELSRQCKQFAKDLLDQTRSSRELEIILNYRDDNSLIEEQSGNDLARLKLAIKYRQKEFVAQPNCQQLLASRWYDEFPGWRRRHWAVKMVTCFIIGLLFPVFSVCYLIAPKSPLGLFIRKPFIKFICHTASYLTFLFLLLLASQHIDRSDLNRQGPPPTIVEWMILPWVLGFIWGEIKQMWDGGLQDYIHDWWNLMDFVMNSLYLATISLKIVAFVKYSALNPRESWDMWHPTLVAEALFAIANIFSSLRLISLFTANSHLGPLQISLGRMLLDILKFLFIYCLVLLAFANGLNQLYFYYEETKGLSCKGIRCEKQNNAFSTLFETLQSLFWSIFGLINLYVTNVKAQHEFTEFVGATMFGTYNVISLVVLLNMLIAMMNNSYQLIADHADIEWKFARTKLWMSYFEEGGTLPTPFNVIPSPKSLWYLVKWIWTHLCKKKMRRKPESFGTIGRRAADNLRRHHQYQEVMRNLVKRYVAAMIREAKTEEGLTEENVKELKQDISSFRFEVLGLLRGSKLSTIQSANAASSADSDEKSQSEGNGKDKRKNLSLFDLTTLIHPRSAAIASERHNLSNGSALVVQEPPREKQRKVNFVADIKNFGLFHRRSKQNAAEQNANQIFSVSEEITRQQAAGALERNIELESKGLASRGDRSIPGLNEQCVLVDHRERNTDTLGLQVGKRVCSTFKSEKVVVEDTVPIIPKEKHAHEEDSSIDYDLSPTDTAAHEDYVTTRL

COc1cc(/C=C2\SC(N3CCC(C)CC3)=NC2=O)ccc1O
active: inhibition [5] 91% | inhibition [6] 48% | inhibition [13] 31.2%
inactive: outcome [1] | outcome [2] | outcome [3] | outcome [4] | outcome [7] | outcome [8] | outcome [9] | outcome [10] | outcome [11] | outcome [12] | outcome [14] | outcome [15] | outcome [16]

CCCn1c(NCc2ccc(C)o2)nc2ccccc21
active: inhibition [5] 70% | inhibition [13] 30%
inactive: outcome [1] | outcome [2] | outcome [3] | outcome [4] | outcome [6] | outcome [7] | outcome [8] | outcome [9] | outcome [10] | outcome [11] | outcome [12] | outcome [14] | outcome [15] | outcome [16]

Nc1c2c(nc3ccccc13)CCC2
active: inhibition [5] 97% | inhibition [6] 44% | inhibition [9] 16.5% | inhibition [13] 29.6%
inactive: outcome [1] | outcome [2] | outcome [3] | outcome [4] | outcome [7] | outcome [8] | outcome [10] | outcome [11] | outcome [12] | outcome [14] | outcome [15] | outcome [16]

COc1ccccc1Nc1nc(NCC2CCCO2)c2ccccc2n1 (stereo not given)
inactive: outcome [1] | outcome [2] | outcome [3] | outcome [4] | outcome [7] | outcome [8] | outcome [10] | outcome [11] | outcome [12] | outcome [14] | outcome [15] | outcome [16]
active: inhibition [5] 91% | inhibition [6] 50% | inhibition [9] 10% | inhibition [13] 31.5%

Cc1ccc(Cn2c(Cc3ccccc3)nc3ccccc32)cc1
active: inhibition [6] 64% | inhibition [13] 7.29%
inactive: outcome [1] | outcome [2] | outcome [3] | outcome [4] | outcome [5] | outcome [7] | outcome [8] | outcome [9] | outcome [10] | outcome [11] | outcome [12] | outcome [14] | outcome [15] | outcome [16]

Cc1cccc(N(Cc2ccccc2)C(=O)CSC(C)C(=O)Nc2cc(C)on2)c1 (stereo not given)
inactive: outcome [1] | outcome [2] | outcome [3] | outcome [4] | outcome [6] | outcome [7] | outcome [8] | outcome [9] | outcome [10] | outcome [11] | outcome [12] | outcome [14] | outcome [15] | outcome [16]
active: inhibition [5] 91% | inhibition [13] 31.4%

CCN(CC)CCn1c2ccccc2c2cnc(N)c(C#N)c21
inactive: outcome [1] | outcome [2] | outcome [3] | outcome [4] | outcome [6] | outcome [7] | outcome [8] | outcome [9] | outcome [10] | outcome [11] | outcome [12] | outcome [14] | outcome [15] | outcome [16]
active: inhibition [5] 82% | inhibition [13] 32.9%

O=C1CN=C(Nc2cccc(C(F)(F)F)c2)N1C1CCCC1
inactive: outcome [1] | outcome [2] | outcome [3] | outcome [4] | outcome [6] | outcome [7] | outcome [8] | outcome [9] | outcome [10] | outcome [11] | outcome [12] | outcome [14] | outcome [15] | outcome [16]
active: inhibition [5] 94% | inhibition [13] 26.8%

COc1ccc(Sc2nc(-c3ccccc3)ncc2C(=O)O)cc1
inactive: outcome [1] | outcome [2] | outcome [3] | outcome [4] | outcome [6] | outcome [7] | outcome [8] | outcome [9] | outcome [10] | outcome [11] | outcome [12] | outcome [14] | outcome [15] | outcome [16]
active: inhibition [5] 48% | inhibition [13] 45.5%

CCc1nc2ccccc2n1Cc1ccccc1OC
active: inhibition [5] 66% | inhibition [6] 48% | inhibition [13] 43.4%
inactive: outcome [1] | outcome [2] | outcome [3] | outcome [4] | outcome [7] | outcome [8] | outcome [9] | outcome [10] | outcome [11] | outcome [12] | outcome [14] | outcome [15] | outcome [16]

CNc1nc(NCc2ccccc2)c2ccccc2n1
active: inhibition [6] 69% | inhibition [9] 50.5% | inhibition [13] 26.9%
inactive: outcome [1] | outcome [2] | outcome [3] | outcome [4] | outcome [5] | outcome [7] | outcome [8] | outcome [10] | outcome [11] | outcome [12] | outcome [14] | outcome [15] | outcome [16]

Cc1cccc(-c2nnc(SCc3nc4ccccc4[nH]3)n2Cc2ccco2)c1
inactive: outcome [1] | outcome [2] | outcome [3] | outcome [4] | outcome [6] | outcome [7] | outcome [8] | outcome [9] | outcome [10] | outcome [11] | outcome [12] | outcome [14] | outcome [15] | outcome [16]
active: inhibition [5] 90% | inhibition [13] 26.7%

COc1cccc2cc(C(N)=O)/c(=N\NC(=O)c3ccccc3)oc12
active: inhibition [5] 73% | inhibition [6] 44% | inhibition [13] 40.1%
inactive: outcome [1] | outcome [2] | outcome [3] | outcome [4] | outcome [7] | outcome [8] | outcome [9] | outcome [10] | outcome [11] | outcome [12] | outcome [14] | outcome [15] | outcome [16]

Cc1ccc(NC(=O)CN2CCc3ccccc3C2)cc1S(=O)(=O)N1CCOCC1
inactive: outcome [1] | outcome [2] | outcome [3] | outcome [4] | outcome [7] | outcome [8] | outcome [9] | outcome [11] | outcome [12] | outcome [13] | outcome [14] | outcome [15] | outcome [16]
active: inhibition [5] 92% | inhibition [6] 46% | activation [10] 30.5%

Clc1ccc2c(c1)-c1nnc(Br)n1-c1ccccc1S2
inactive: outcome [1] | outcome [2] | outcome [3] | outcome [4] | outcome [6] | outcome [7] | outcome [8] | outcome [9] | outcome [10] | outcome [11] | outcome [12] | outcome [13] | outcome [14] | outcome [15] | outcome [16]
active: inhibition [5] 83%
